Measured values: PubChem BioAssay (Tox21)
Inconclusive results are not listed. Calls of active or inactive are those of the source. Unless noted, calls come from the whole dose curve; as a rule, active = well fitted curve in the direction sought with a large enough effect in the repeat runs; inconclusive = weak or mixed curves; inactive = no such curve, though single readings can be large; an effect the other way counts as inactive or inconclusive.

Columns and labels:
[1] = A CellTox Green Cytotoxicity Assay to monitor cytotoxicity in HepG2 cells - 8 hour (AID 1224890); note: nearly all actives have a fitted effect of over 45% in size
Method in brief: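 First, HepG2 cells (600/well) mixed with reagent were plated; second, after 5 h at 37 C they received compounds via pintool; third, fluorescence was measured at 0 h through 40 h at 8 h intervals.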

[2] = qHTS assay to identify small molecule antagonists of the estrogen receptor alpha (ER-alpha) signaling pathway using the BG1 cell line in the presence of 0.1 nM 17-beta-estradiol - cell viability counter screen (AID 1259241); note: nearly all actives have a fitted effect of over 40% in size
Method in brief: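 VM7Luc4E2 cells (endogenous full-length ER-alpha, 4xERE-luciferase), cultured 5 days in charcoal-stripped serum, exposed to compounds with 0.1 nM 17beta-estradiol (final) for 22 hr at 37C. Viability read in same wells as live-cell protease fluorescence after 30 min.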

[3] = qHTS assay to identify small molecule antagonists of the androgen receptor (AR) signaling pathway using the MDA cell line in the presence of 0.5 nM R1881 - cell viability counter screen (AID 1259242); note: nearly all actives have a fitted effect of over 45% in size
Method in brief: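 qHTS format. MDA-kb2 (MMTV-luc, AR/GR responsive) + cpd + 0.5 nM R1881 final, 16 hr 37C/0% CO2 → CellTiter-Fluor 30 min → fluorescence intensity.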

[4] = target: Androgen receptor (Homo sapiens) (UniProt P10275); assay: qHTS assay to identify small molecule antagonists of the androgen receptor (AR) signaling pathway using the MDA cell line in the presence of 0.5 nM R1881 (AID 1259243); note: nearly all actives have a fitted effect of over 50% in size; note: potency is the fitted concentration of half-maximal effect
Androgen receptor (Homo sapiens), sequence (P10275 whole entry, looked up): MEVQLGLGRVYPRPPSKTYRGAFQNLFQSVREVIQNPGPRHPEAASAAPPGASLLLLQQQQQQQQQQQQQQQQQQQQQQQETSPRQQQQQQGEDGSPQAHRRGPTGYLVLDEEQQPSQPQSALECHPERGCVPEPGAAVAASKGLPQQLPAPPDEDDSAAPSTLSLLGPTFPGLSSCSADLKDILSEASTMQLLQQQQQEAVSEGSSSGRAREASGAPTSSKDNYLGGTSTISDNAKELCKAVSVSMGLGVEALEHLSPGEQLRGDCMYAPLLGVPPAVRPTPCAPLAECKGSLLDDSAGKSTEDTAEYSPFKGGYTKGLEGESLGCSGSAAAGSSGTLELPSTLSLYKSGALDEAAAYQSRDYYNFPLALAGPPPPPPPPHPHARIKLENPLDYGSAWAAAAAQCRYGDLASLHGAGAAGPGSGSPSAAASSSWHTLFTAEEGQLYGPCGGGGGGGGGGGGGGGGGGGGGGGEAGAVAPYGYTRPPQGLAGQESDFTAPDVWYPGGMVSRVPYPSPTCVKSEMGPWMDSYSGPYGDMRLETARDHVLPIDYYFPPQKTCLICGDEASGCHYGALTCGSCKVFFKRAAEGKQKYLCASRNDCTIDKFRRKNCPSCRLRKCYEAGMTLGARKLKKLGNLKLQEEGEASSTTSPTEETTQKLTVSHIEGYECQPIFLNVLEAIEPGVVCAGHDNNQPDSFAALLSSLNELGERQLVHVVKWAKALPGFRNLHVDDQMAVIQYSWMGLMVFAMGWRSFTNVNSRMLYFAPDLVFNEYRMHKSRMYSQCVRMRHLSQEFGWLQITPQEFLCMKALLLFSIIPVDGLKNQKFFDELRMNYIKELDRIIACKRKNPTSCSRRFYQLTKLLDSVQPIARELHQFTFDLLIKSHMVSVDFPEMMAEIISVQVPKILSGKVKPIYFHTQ
Method in brief: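 Antagonist mode quantitative HTS in MDA-kb2 MMTV-luciferase cells, agonist R1881 at 0.5 nM final, 16 hr exposure at 37C and 0% CO2, luminescent detection.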

[5] = target: Estrogen receptor (Homo sapiens) (UniProt P03372); assay: qHTS assay to identify small molecule antagonists of the estrogen receptor alpha (ER-alpha) signaling pathway using the BG1 cell line in the presence of 0.1 nM 17-beta-estradiol (AID 1259244); note: nearly all actives have a fitted effect of over 50% in size
Estrogen receptor (Homo sapiens), sequence (P03372 whole entry, looked up): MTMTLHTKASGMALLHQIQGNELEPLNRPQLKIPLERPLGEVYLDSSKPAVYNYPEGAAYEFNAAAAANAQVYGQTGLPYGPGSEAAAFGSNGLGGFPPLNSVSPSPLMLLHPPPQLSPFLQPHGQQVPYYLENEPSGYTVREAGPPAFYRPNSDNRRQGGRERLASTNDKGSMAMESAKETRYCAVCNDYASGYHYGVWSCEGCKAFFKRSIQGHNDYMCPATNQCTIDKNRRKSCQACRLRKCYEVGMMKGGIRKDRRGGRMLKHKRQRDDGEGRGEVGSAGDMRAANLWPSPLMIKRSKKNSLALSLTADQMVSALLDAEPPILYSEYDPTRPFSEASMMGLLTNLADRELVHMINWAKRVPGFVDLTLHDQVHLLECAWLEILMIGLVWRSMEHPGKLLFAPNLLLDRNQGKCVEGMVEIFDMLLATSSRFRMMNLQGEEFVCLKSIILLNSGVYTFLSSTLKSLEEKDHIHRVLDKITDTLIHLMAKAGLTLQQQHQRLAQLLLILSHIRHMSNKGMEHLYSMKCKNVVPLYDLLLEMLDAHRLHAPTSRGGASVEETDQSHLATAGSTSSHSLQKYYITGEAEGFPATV
Method in brief: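 Reporter is a stably transfected luciferase under four estrogen responsive elements in VM7Luc4E2 cells expressing native full-length ER-alpha; inhibition of 0.1 nM (final) 17beta-estradiol-driven signal over 22 h is read by luminescence.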

[6] = qHTS assay to identify small molecule HDAC inhibitors (AID 1259364); note: potency is the fitted concentration of half-maximal effect;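 note: wild-type HCT-116 cells with endogenous class I/II HDAC activity; nearly all actives have a fitted effect of over 45% in size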
Method in brief: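 Quantitative high-throughput format: overnight-seeded HCT-116 cells got compounds for 2 hr at 37C; HDAC-Glo I/II reagent added, 30 min RT, luminescence measured.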

[7] = qHTS assay to identify small molecule HDAC inhibitors - cell viability counter screen (AID 1259365); note: series mostly up to about 92 µM; nearly all actives have a fitted effect of over 50% in size
Method in brief: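 Wild-type HCT-116 cells, 1,500/well, cultured overnight, then compound-treated 2 h at 37 C. Viability measured as ATP luminescence with CellTiter-Glo after 30 min at room temperature.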

[8] = qHTS assay to identify small molecule agonists of the sonic hedgehog signaling (Shh) pathway - cell viability counter screen (AID 1259366); note: nearly all actives have a fitted effect of over 50% in size
Method in brief: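 NIH/3T3-derived Gli1-Luc reporter cells, 2,000 per well, received compound after 4 h and were treated about 23 h at 37C. Viability measured in the same wells by CellTiter-Fluor fluorescence after 1 h.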

[9] = qHTS assay to identify small molecule antagonists of the sonic hedgehog signaling (Shh) pathway - cell viability counter screen (AID 1259367); note: nearly all actives have a fitted effect of over 55% in size
Method in brief: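 Conditioned medium drove Shh signaling in 3T3 Gli1-Luc cells exposed to compounds at 37C and 5% CO2. Viability was determined from CellTiter-Fluor fluorescence, with reagent incubated 1 hr after 23 hr of treatment.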

[10] = qHTS assay to identify small molecule antagonists of the sonic hedgehog signaling (Shh) pathway (AID 1259369; calls by dose curve; note: nearly all actives have a fitted effect of over 45% in size; note: potency is the fitted concentration of half-maximal effect)
Method in brief: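 Stable Gli1-Luc reporter NIH/3T3 clone; quantitative HTS in stimulated mode with conditioned medium. Luminescence measured after 24hr compound treatment at 37 C.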

[11] = qHTS assay to identify small molecule agonists of the androgen receptor (AR) signaling pathway in the presence of an antagonist - cell viability counter screen (AID 1259379);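 note: MDA-kb2 human breast cancer cells carrying an MMTV luciferase reporter; series mostly up to about 92 µM; nearly all actives have a fitted effect of over 25% in size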
Method in brief: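 Nilutamide-containing (3.0uM final) MDA-kb2 cultures, 3,000 cells/well, were treated with compounds across 15 concentrations. After 16 hr at 37C with no CO2, cell viability was determined by CellTiter-Fluor fluorescence in the luciferase assay wells.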

[12] = qHTS assay to identify small molecule agonists of the estrogen receptor beta (ER-beta) signaling pathway - cell viability counter screen (AID 1259380); note: nearly all actives have a fitted effect of over 30% in size
Method in brief: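 Steps: plate ER-beta-UAS-bla HEK293T cells, rest 6 hr; add compounds in DMSO; incubate 16 hr at 37C, 5% CO2; add FRET substrate 2 hr; add CellTiter-Glo, wait 30 min at room temperature; read luminescence.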

[13] = qHTS assay to identify small molecule antagonists of the estrogen receptor beta (ER-beta) signaling pathway - cell viability counter screen (AID 1259382); note: series mostly up to about 92 µM; nearly all actives have a fitted effect of over 55% in size
Method in brief: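 Viability is scored by CellTiter-Glo luminescence (30 min, room temperature) in ER-beta-UAS-bla HEK293T wells already read for reporter fluorescence. Compound exposure lasts 16 hr at 37C alongside 1nM 17-beta-estradiol in charcoal-stripped serum medium.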

[14] = target: Estrogen receptor (Homo sapiens) (UniProt P03372); assay: qHTS assay to identify small molecule agonists of the estrogen receptor alpha (ER-alpha) signaling pathway in the presence of an antagonist (AID 1259383; calls by dose curve; note: top concentration of the series differs between compounds; nearly all actives have a fitted effect of over 15% in size)
Method in brief: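 Readout was ERE-driven luciferase luminescence in VM7Luc4E2 cells, which express full-length ER-alpha endogenously. Compounds were tested at 15 concentrations for 22hr alongside 10.0nM ICI-182,780 (final concentration).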

[15] = qHTS assay to identify small molecule agonists or antagonists of the thyroid stimulating hormone receptor (TSHR) signaling pathway - wild type cell line counter screen (AID 1259384; calls by dose curve)
Method in brief: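 Wild-type HEK293 cells were plated 18 h at 37 C/5% CO2, pin-dosed with compound plus Ro20-1724 medium, held 30 min at room temperature, then given cAMP-d2 and anti-cAMP-cryptate; fluorescence was read after 1 h. Fifteen concentrations, triplicate.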

[16] = qHTS assay to identify small molecule phospholipidosis (PLD) inducers (AID 1259344; active = well fitted curve in the direction sought with a large enough effect; an effect the other way counts as inactive or inconclusive)
Method in brief: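 After 4 h attachment on collagen I, HepG2 cells were dosed with compound alongside LipidTOX Red, kept 24 h at 37 C, fixed, and imaged for lamellar phospholipid pits.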

[17] = qHTS assay to identify small molecule agonists of the sonic hedgehog signaling (Shh) pathway (AID 1259368; calls by dose curve; note: nearly all actives have a fitted effect of over 15% in size; note: potency is the fitted concentration of half-maximal effect)
Method in brief: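 Quantitative high-throughput format using a Gli1-driven firefly luciferase reporter line derived from NIH/3T3 cells. After a 24 hr compound treatment at 37 C and 5% CO2, luminescence reported Gli1 response element activity.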

[18] = target: Estrogen receptor beta (Homo sapiens) (UniProt Q92731); assay: qHTS assay to identify small molecule agonists of the estrogen receptor beta (ER-beta) signaling pathway (AID 1259377; active = well fitted activation curve with a large enough effect in the signal ratio in the repeat runs, not every such curve was filed as active; the % refers to the signal ratio)
Estrogen receptor beta (Homo sapiens), sequence (Q92731 whole entry, looked up): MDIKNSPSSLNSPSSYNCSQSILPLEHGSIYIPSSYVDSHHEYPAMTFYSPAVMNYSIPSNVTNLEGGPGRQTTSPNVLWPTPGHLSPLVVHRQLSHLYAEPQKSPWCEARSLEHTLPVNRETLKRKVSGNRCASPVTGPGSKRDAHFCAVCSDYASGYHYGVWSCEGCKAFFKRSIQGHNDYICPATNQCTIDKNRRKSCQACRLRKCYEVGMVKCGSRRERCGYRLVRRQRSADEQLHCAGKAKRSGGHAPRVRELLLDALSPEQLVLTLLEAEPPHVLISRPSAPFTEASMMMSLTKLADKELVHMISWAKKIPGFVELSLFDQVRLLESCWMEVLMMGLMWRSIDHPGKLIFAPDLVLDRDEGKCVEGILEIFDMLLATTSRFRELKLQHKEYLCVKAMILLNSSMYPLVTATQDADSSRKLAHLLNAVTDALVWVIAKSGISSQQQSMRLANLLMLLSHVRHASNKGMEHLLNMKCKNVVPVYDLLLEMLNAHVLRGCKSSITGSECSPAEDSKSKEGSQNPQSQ
Method in brief: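 ER-beta-UAS-bla HEK293T cells in medium with 2% charcoal-stripped FBS were exposed to compounds for 16 h at 37C. Beta-lactamase reporter activity was read as fluorescence after 2 h with LiveBLAzer B/G FRET substrate at room temperature.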

[19] = target: Estrogen receptor beta (Homo sapiens) (UniProt Q92731); assay: qHTS assay to identify small molecule antagonists of the estrogen receptor beta (ER-beta) signaling pathway (AID 1259378; active = well fitted inhibition curve with a large enough effect in the signal ratio in the repeat runs, not every such curve was filed as active; the % refers to the signal ratio)
Method in brief: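 ER-beta-UAS-bla HEK293T (GripTite) cells in 2% charcoal-stripped FBS medium were preincubated 6 hr at 37C, dosed with compound, then stimulated with 1 nM E2 (final) for 16 hr; beta-lactamase reporter read by B/G FRET fluorescence after 2 hr substrate loading.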

[20] = target: Androgen receptor (Homo sapiens) (UniProt P10275); assay: qHTS assay to identify small molecule agonists of the androgen receptor (AR) signaling pathway in the presence of an antagonist (AID 1259381; calls by dose curve; note: nearly all actives have a fitted effect of over 15% in size)
Method in brief: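 Reporter-gene luminescence from MDA-kb2 cells exposed 16hr at 37C (0% CO2) to 15-point compound titrations with 3.0uM final nilutamide as AR antagonist.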

Measured: Potency

C=C(C)[C@@H]1CCC2=CCC[C@@H](C)[C@]2(C)C1
active: [4] 27.3 µM | [10] 24.3 µM
not listed: [16] | [17] | [18] | [19] | [20]
inactive: all other assays above

COc1cc(C(=O)NCCCCCC(=O)O)cc(OC)c1OC
not listed: [4] | [15] | [20]
inactive: all other assays above

OC(CCN1CCCC1)(c1ccccc1)C1CCCCC1 (stereo not drawn)
active: [10] 8.41 µM
not listed: [5] | [8] | [9] | [14] | [19]
inactive: all other assays above

O=C1c2ccccc2C(=O)C1c1ccc(Br)cc1
active: [6] 18.8 µM
not listed: [5] | [20]
inactive: all other assays above

CS(=O)(=O)c1ccc(-c2cn3ccccc3n2)cc1
active: [6] 2.11 µM | [17] 11.9 µM | [10] 33.5 µM
not listed: [7] | [9] | [12] | [16] | [19] | [20]
inactive: all other assays above

CCCCCC[C@@H](O)C/C=C\CCCCCCCC(=O)OCC(O)CO (stereo partly drawn)
not listed: [10] | [12] | [13] | [15] | [16] | [18] | [19]
inactive: all other assays above

CC(=O)OCC(=O)NCCCOc1cccc(CN2CCCCC2)c1
not listed: [5] | [8] | [14] | [20]
inactive: all other assays above
